High-throughput results deposited in PubChem by National Center for Advancing Translational Sciences (NCATS).
The list is not random: actives were taken first. Their share in the collection is about 2.3%.
FUS yeast rescue – qHTS for Suppressors of FUS Proteinopathy: Primary screen using FUS-linked yeast assay. S. cerevisiae FUS-expressing, growth rescue, OD600, 24 h. Potency, µM (titrated, usually from 76.6 µM), actives largely listed as activators. actives 0.24% (n = 390,000);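 also: potency is read from the fitted curve at half-maximal effect; plate controls were DMSO vehicle for no effect and reference control for full effect; nearly all actives have a fitted effect of over 55% in size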
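S. cerevisiae expressing FUS from galactose induction served as the toxicity model. Growth after 24hr at 30C, read as absorbance at 600 nm, indicates suppression of toxicity; compounds dosed at several concentrations.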
ELG1 DNA repair – qHTS screen for small molecules that inhibit ELG1-dependent DNA repair in human embryonic kidney (HEK293T) cells expressing luciferase-tagged ELG1; Potency, µM (series often up to 46.1 µM), without a hit: at the top dose activity change, negative = inhibition, most hits filed as inhibitors; actives 2.3% (n = 330,000); AID 504467, 2011; HEK293T ELG1-luciferase reporter, luminescence, 16 h; DNA damage induced by 5-fluorouridine; also: potency is read from the fitted curve at half-maximal effect; % is scaled to controls: 0 for no effect and ±100 for the full control effect; nearly all actives have a fitted effect of over 55% in size
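Luminescence from the luciferase reporter, measured 30 min after ONE-Glo reagent at room temperature, was the read-out. Beforehand, 2,000 cells per well were exposed for 16 hr at 37 °C to 5-fluorouridine together with compound or vehicle.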
TRPV1 PAM – HTS Assay for Compounds that Act as Potentiators of the Vanilloid Receptor 1; TRPV1-expressing cells, Fluo-8 calcium influx, capsaicin EC20 potentiation; potentiation, % at 8.33 µM; actives 0.02% (n = 320,000); in the data active = potentiation above about 80%; inconclusive = between about 30% and that limit; also: 0% is about no effect
Target sequence (Q8NER1 whole entry, looked up): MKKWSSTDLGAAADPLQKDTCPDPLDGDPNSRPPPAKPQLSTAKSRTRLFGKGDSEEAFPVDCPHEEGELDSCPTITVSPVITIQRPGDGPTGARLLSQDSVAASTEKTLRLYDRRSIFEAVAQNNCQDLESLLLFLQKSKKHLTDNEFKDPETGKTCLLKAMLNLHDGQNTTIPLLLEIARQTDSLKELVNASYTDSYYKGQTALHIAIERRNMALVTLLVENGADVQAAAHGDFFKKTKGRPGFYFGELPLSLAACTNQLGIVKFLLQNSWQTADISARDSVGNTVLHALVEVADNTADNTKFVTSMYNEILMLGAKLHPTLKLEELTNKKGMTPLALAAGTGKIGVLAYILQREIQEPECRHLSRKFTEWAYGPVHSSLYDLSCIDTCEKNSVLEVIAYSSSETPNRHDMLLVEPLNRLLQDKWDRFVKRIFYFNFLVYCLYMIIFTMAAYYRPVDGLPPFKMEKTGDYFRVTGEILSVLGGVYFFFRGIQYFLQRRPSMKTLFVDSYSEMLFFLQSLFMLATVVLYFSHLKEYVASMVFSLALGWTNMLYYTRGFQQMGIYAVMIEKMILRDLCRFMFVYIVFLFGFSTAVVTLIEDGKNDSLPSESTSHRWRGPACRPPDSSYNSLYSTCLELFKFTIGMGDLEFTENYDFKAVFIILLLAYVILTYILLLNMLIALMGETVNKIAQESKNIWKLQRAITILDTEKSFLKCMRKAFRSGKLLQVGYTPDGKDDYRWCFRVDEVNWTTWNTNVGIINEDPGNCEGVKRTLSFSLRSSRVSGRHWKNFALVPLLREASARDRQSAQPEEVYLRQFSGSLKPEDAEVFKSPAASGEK
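TRPV1-expressing cells were cultured overnight at 35.5C and loaded with Fluo-8 calcium dye for 40 to 90 min at room temperature. After a 10 s baseline, compound was added and calcium influx was read kinetically for 3 min (ex 480/em 520 nm).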
TRPV1 ag – HTS Assay for Compounds that Act as Agonists of the Vanilloid Receptor 1 | Transient receptor potential cation channel subfamily V member 1 (Homo sapiens), Q8NER1 | TRPV1-expressing cells, Fluo-8 calcium influx, agonist mode | activation, % at 8.33 µM | actives 0.19% (n = 320,000) | AID 540275, 2011; in the data active = activation above about 80%; inconclusive = between about 30% and that limit; also: 0% is about no effect
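TRPV1-expressing cells were cultured overnight at 35.5C and loaded with Fluo-8 calcium dye for 40 to 90 min at room temperature. After a 10 s baseline, compound was added and calcium influx was read kinetically for 3 min (ex 480/em 520 nm).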
Giardia killer – Small Molecules that selectively kill Giardia lamblia: qHTS | actives 0.15% (n = 340,000) | Giardia lamblia trophozoite viability | activity change, % at 7.66 µM, hits read low; in the data active = activity change below about -80%; inconclusive = between about -30% and that limit;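 also: parasites exposed to compound for two days anaerobically before the ATP read; % is scaled to controls: 0 for no effect and ±100 for the full control effect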
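Viability, read as ATP luminescence: trophozoites at 100 cells/well, compound added, 48 hrs anaerobic at 37 deg C, then 15-30 min room-temperature development before reading.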
An asterisk follows results filed as active. Unless noted, calls follow the shape of the dose curve; as a rule, active = well fitted curve in the direction sought with a large enough effect; inconclusive = small, poorly fitted or top-dose-only effect, or another doubt; inactive = no such curve, though single readings can be large; an effect the other way counts as inactive or inconclusive.

CC1CCCC(C)N1C(=O)c1cccc2c1-c1ccccc1/C2=N/O (stereo not drawn) was read as FUS yeast rescue inactive, ELG1 DNA repair 21µM*, TRPV1 PAM 18, TRPV1 ag 1 and Giardia killer 1.
Cc1ccc(C)n1-c1nnc(N2CCCC(C(=O)NCc3ccc(F)cc3)C2)s1 (stereo not drawn) was read as FUS yeast rescue inactive.
For C/C(=N\Nc1ccc([N+](=O)[O-])cc1)c1ccc(N2CCOCC2)cc1 the results were FUS yeast rescue inactive, ELG1 DNA repair inconclusive, TRPV1 PAM 7, TRPV1 ag 6 and Giardia killer 18.
`O=C(NCc1ccc2c(c1)OCO2)c1cc(-c2ccccc2)c(N2CCOCC2)s1` gave FUS yeast rescue inconclusive, ELG1 DNA repair 18µM*, TRPV1 PAM -18, TRPV1 ag 28 and Giardia killer 4.
`COc1ccc(OC)c(-n2c(N)c(C(=O)NCC3CCCO3)c3nc4ccccc4nc32)c1` (stereo not drawn) gave FUS yeast rescue inactive, ELG1 DNA repair 16µM*, TRPV1 PAM -18, TRPV1 ag 19 and Giardia killer -12.
`COc1ccc(NC(=O)Cc2nn(C)c(=O)c3ccccc23)c2ncccc12` gave ELG1 DNA repair inconclusive, TRPV1 PAM -19 and TRPV1 ag 9.
`CCOC(=O)c1[nH]c2ccc(OC)cc2c1NC(=S)N1CCN(c2ccccc2OC)CC1` gave FUS yeast rescue inconclusive, ELG1 DNA repair 7.3µM*, TRPV1 PAM 4, TRPV1 ag -3 and Giardia killer 0.
Screening C=C1C=C(C(F)F)n2ncc(C(=O)Nc3ccc(C(C)CC)cc3)c2N1 (stereo not drawn) returned TRPV1 PAM -1 and TRPV1 ag 1.
`CCCOc1ccc(N2CC(C(=O)Nc3ccccc3C(=O)NCc3ccco3)CC2=O)cc1` (stereo not drawn) gave FUS yeast rescue inactive, ELG1 DNA repair 18µM*, TRPV1 PAM 1, TRPV1 ag 4 and Giardia killer -11.
Screening COCCCNc1nc2c(c(=O)n(Cc3ccccc3)c(=O)n2C)n1C returned FUS yeast rescue inactive.
Screening O=C(NCc1ccncc1)C1CCN(S(=O)(=O)c2cc(Cl)ccc2Cl)CC1 returned FUS yeast rescue inconclusive, ELG1 DNA repair -4%, TRPV1 PAM -9, TRPV1 ag inconclusive and Giardia killer 13.
Screening COCCNc1ncnc2c1[nH]c1ccccc12 returned FUS yeast rescue inactive, ELG1 DNA repair 15µM* and Giardia killer 6.
O=C(CSc1nc2c(c(=O)n1-c1ccccc1)SCC2)N1CCN(c2ccccc2)CC1 was read as FUS yeast rescue inactive, ELG1 DNA repair 23µM*, TRPV1 PAM -5, TRPV1 ag -2 and Giardia killer -1.
`Cc1cc(C)n(C(=O)/C(C#N)=N\Nc2ccccc2[N+](=O)[O-])n1` gave FUS yeast rescue inactive, ELG1 DNA repair -1%, TRPV1 PAM -9, TRPV1 ag 0 and Giardia killer -8.
For Cc1ccc(OCCCCn2ccnc2C)c(C)c1 the results were FUS yeast rescue inactive, ELG1 DNA repair 12µM*, TRPV1 PAM inconclusive, TRPV1 ag 13 and Giardia killer 12.
`Cc1ccc(OCCCC(=O)Nc2sc3c(c2C(N)=O)CCCC3)cc1` gave FUS yeast rescue inactive.
For CN1CCN(C(=O)C2=C[C@@H](c3ccc4c(c3)OCO4)C[C@@H](OCc3ccc(CO)cc3)O2)CC1 the results were FUS yeast rescue inactive, ELG1 DNA repair 11%, TRPV1 PAM -19, TRPV1 ag 20 and Giardia killer 8.
Screening Nc1c(Br)cc(Br)c2cccnc12 returned TRPV1 PAM -5, TRPV1 ag -4 and Giardia killer 1.
Screening O=C(Cc1ccc(NC(=O)N2CCSc3ncccc32)cc1)NCc1ccccc1 returned FUS yeast rescue inactive.
O=C(Cc1ccccc1)N/N=C/c1cc(Br)cc(Br)c1O was read as FUS yeast rescue inactive, ELG1 DNA repair 6.5µM*, TRPV1 PAM -16, TRPV1 ag 28 and Giardia killer 41.
CC(=O)c1cccc(NC(=O)/C=C/c2ccc(S(=O)(=O)N3CCOCC3)cc2)c1 was read as FUS yeast rescue inactive, ELG1 DNA repair 23µM* and Giardia killer 10.
CCN(CC)S(=O)(=O)c1ccc(N2CCOCC2)c(NC(=S)NC(=O)c2ccco2)c1 was read as FUS yeast rescue inconclusive, ELG1 DNA repair 16µM*, TRPV1 PAM -6, TRPV1 ag 17 and Giardia killer 4.
COc1cc(CNc2ccc(N3CCCC3)cc2)ccc1OCc1ccccc1 was read as FUS yeast rescue inconclusive, ELG1 DNA repair inconclusive, TRPV1 PAM -6, TRPV1 ag 13 and Giardia killer -13.
For C#CCOCCOCCOCCNc1nc(N2CCN(C(=O)CCCCCCCCCCNC(=O)[C@H](CCCCN)n3cc(C[C@@H](C)CC)nn3)CC2)nc(N2CCN(C(=O)CCCCCCCCCCNC(=O)[C@H](CCCCN)n3cc(C[C@@H](C)CC)nn3)CC2)n1 the results were FUS yeast rescue inconclusive and Giardia killer -3.
COc1ccc(N(C)S(=O)(=O)c2cccc(C(=O)OCC(=O)c3c(N)n(C)c(=O)n(C)c3=O)c2)cc1 was read as ELG1 DNA repair 18µM* and Giardia killer -15.
Screening CCS(=O)(=O)c1ncc(Cl)c(C(=O)Nc2c(C(=O)c3ccc(C)cc3)oc3ccccc23)n1 returned FUS yeast rescue inactive.
CCN(CC)S(=O)(=O)c1ccc(N2CCOCC2)c(NC(=O)c2cc(C)cc(C)c2)c1 was read as FUS yeast rescue inactive, ELG1 DNA repair 8.2µM*, TRPV1 PAM -2, TRPV1 ag 13 and Giardia killer -6.
CC(C)CNC(=O)C1CCN(c2ccc(S(=O)(=O)N3CCOCC3)cc2Cl)CC1 was read as FUS yeast rescue inactive, ELG1 DNA repair inconclusive, TRPV1 PAM -40, TRPV1 ag -2 and Giardia killer 1.
Screening CC(NC(=O)C1CCN(S(=O)(=O)c2ccc3c(c2)oc(=O)n3C)CC1)c1ccccc1 (stereo not drawn) returned FUS yeast rescue inactive.
